# RORg inh = qHTS for inhibitors of ROR gamma transcriptional activity. Nuclear receptor ROR-gamma (Mus musculus), P51450. Drosophila S2 Gal4-RORgamma UAS-luciferase reporter, 20 h. Potency, µM (doses to about 53.6 µM), for the others: at the highest dose activity change, negative = inhibition, usual class: inhibitors. hit rate 5.4% among 310,000; note: potency is the fitted concentration of half-maximal effect; % is set by controls: 0 for no effect and ±100 for the full control effect; nearly all actives have a fitted effect of over 60% in size
#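 Luminescence from a UAS-regulated Photinus luciferase reporter in stably transfected Drosophila Schneider cells is measured; decreased signal marks ROR gamma inhibition. Fusion expression is induced by 700 uM copper sulfate for 20 hr.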
# Six1-Eya2 inh = qHTS Assay for Inhibitors of the Six1/Eya2 Interaction; AlphaScreen GST-Six1/His-Eya2 binding, biochemical; stronger effect = lower value; AID 651725, 2012; hit rate 0.56% among 360,000; activity change, % (no concentration beside the values); in the data active = activity change below about -65%; inconclusive = mostly about -30% to -63%; note: % is set by controls: 0 for no effect and ±100 for the full control effect
# Target sequence (O00167 whole entry, looked up): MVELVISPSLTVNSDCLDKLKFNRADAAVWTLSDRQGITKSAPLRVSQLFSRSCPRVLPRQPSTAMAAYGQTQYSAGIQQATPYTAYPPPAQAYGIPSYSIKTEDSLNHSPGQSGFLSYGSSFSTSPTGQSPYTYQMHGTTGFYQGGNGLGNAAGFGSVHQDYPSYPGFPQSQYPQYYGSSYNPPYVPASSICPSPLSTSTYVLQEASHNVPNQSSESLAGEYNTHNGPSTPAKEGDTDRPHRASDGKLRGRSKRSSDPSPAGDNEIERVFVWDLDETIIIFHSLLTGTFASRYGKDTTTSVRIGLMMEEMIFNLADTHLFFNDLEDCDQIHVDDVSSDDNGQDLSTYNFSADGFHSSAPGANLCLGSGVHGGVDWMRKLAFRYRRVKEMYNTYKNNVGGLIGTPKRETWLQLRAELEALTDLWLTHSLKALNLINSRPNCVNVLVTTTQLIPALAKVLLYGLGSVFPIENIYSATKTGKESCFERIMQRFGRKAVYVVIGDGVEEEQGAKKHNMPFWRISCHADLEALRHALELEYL
# Target sequence (Q15475 whole entry, looked up): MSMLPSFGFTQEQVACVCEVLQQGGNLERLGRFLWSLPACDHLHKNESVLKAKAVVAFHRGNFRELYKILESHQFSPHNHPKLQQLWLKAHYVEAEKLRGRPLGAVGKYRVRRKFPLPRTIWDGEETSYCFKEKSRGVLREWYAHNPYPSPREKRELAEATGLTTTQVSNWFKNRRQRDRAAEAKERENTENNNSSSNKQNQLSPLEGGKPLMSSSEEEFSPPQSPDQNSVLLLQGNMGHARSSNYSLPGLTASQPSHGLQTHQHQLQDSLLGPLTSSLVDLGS
#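 GST-Six1 + His-Eya2 (5X stock: 250/500 nM); Tris pH 8.0, 300 mM NaCl, 0.05% BSA, 0.02% Tween 20; GSH donor/Ni acceptor beads; 1 h 37 °C dark; AlphaScreen readout.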
# MBNL1-CUG inh = qHTS Assay for Inhibitors of MBNL1-poly(CUG) RNA binding. Muscleblind-like protein 1 (Homo sapiens), Q9NR56. TR-FRET MBNL1-His/biotin-(CUG)12 binding, 665/545 ratio. Potency, µM (series often up to 57.5 µM), without a hit: at the highest dose activity change, negative = inhibition, actives largely listed as inhibitors. hit rate 0.036% among 280,000. AID 2675, 2010; active = well fitted inhibition curve with a large enough effect in the signal ratio, with a control signal flat, not every such curve was filed as active; inconclusive = small, poorly fitted or top-dose-only effect, or effect the other way, or a change in a side signal; inactive = no such curve, though single readings can be large or run the other way; the % refers to the signal ratio; note: potency is the fitted concentration of half-maximal effect; % is set by controls: 0 for no effect and ±100 for the full control effect
#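 TR-FRET readout: Ex 340 nm, 665/545 nm emission ratio, normalized to buffer-only (basal) and MBNL1-(CUG)12 controls. Complex of MBNL1-His with Biotin-(CUG)12, compounds 92 nM–58 uM, incubated 60 min at room temperature.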
# CtBP-E1A blk = qHTS Assay for Inhibitors of the CtBP/E1A Interaction | CtBP / adenovirus E1A interaction (AlphaScreen) | AlphaScreen GST-E1A/His-CtBP binding, 1536-well; stronger effect = lower value | activity change, % (no concentration beside the values) | hit rate 0.49% among 340,000; in the data active = activity change below about -65%; inconclusive = mostly about -30% to -63%; note: % is set by controls: 0 for no effect and ±100 for the full control effect
#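 In 5 uL wells, 23 nL compound meets equimolar GST-E1A and His-CtBP (5X stock 125 nM each) for 2 h, 37 °C. Beads (5X, 50 ug/mL) then 1 h, 37 °C, dark.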
# Gal4-VP16 FLuc = VP16 counterscreen qHTS for inhibitors of ROR gamma transcriptional activity; AID 2546, 2010; Potency, µM (doses to about 53.6 µM), without a hit: at the top dose activity, negative = inhibition, actives largely listed as inhibitors; hit rate 3.5% among 310,000; Drosophila S2 Gal4-VP16 UAS-luciferase, luminescence, 20 h;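 note: Gal4-VP16 expression switched on by copper sulfate through the metallothionein promoter; potency is the fitted concentration of half-maximal effect; % is set by controls: 0 for no effect and ±100 for the full control effect; nearly all actives have a fitted effect of over 50% in size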
# CBFb-RUNX1 inh = qHTS Assay for Compounds Blocking the Interaction Between CBF-beta and RUNX1 for the Treatment of Acute Myeloid Leukemia. Runt-related transcription factor 1 (Homo sapiens) + Core-binding factor subunit beta …. AlphaScreen CBFb-His/RUNX1-biotin binding, biochemical. Potency, µM (highest dose often 59.8 µM), for inactives: at the highest dose activity, negative = inhibition, actives largely listed as inhibitors. 230,000 tested, under 10 active. AID 1477, 2009; note: % of control where 0% means no effect
#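 CBF-beta (His) and RUNX1 (biotin), 30 nM each; 20 min preassociation; + compound, 15 min; + beads 50 ng each (Ni, streptavidin), 90 min; RT; AlphaScreen read.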
# * hit, by the source's call; ? = inconclusive; · = no result given; ! = not active in a repeat; [ ] = another dose, or the depositor's remark. Most compounds without a hit are left out; they make up all but 5.5% or so of the library. Unless noted, calls come from the whole dose curve; as a rule, active = well fitted curve in the direction sought with a large enough effect; inconclusive = small, poorly fitted or top-dose-only effect, or another doubt; inactive = no such curve, though single readings can be large; an effect the other way counts as inactive or inconclusive.
SMILES,RORg inh,Six1-Eya2 inh,MBNL1-CUG inh,CtBP-E1A blk,Gal4-VP16 FLuc,CBFb-RUNX1 inh
COc1ccccc1N1C(=O)CC(Sc2n[nH]c(-c3cccc(C)c3)n2)C1=O (centres undefined),2.82µM*,-7.6,6.6%,-20.7,5.01µM*,2.1%
COc1cccc(OC)c1/C(O)=C(\C#N)c1nc2ccccc2[nH]1,3.4%,-7.8,2.1%,-9.8,-8.0%,-5.3%
Cc1cccc(C)c1OCc1cc(C(=O)N2CCN(c3ccc(F)cc3)CC2)no1,-11.8%,-12.6,-1.7%,1.9,-2.4%,·
Cc1ccc(C(=O)Nc2nc(COc3ccccc3)cs2)s1,10µM*,4.2,-1.7%,9.0,-14.8%,0.8%
Cc1ccc(NC(=S)Nc2nc(CC(=O)Nc3ccccc3)cs2)cc1,1.41µM*,-3.6,31.4%,-1.5,5.62µM*,-8.4%
CC(C)NC(=O)c1csc([C@@H]2O[C@H](CO)[C@H](O)[C@H](O)[C@H]2O)n1,·,10.3,·,-17.4,·,·
CCc1ccc(NC(=S)N2CCN(c3cccc(OC)c3)CC2)cc1,12.6µM*,-10.0,0.7%,9.3,?,0.9%
Cc1cc(C)c2nc3sc(C(=O)N4CCOCC4)c(N)c3cc2c1,10µM*,4.1,?,-0.5,?,6.7%
COc1ccc(NC(=O)CCCNC(=O)c2ccc(Cl)cc2)cc1S(=O)(=O)N1CCOCC1,·,0.3,·,-17.3,·,·
CCc1cccc(CC)c1NC(=S)NC(C)c1ccccc1 (centres undefined),3.98µM*,3.1,-3.7%,·,?,10.0%
O=C(CCc1ccc(Oc2cc([N+](=O)[O-])cc([N+](=O)[O-])c2)cc1)N1CCCCC1,?,?,?,?,12.6µM*,2.0%
N#Cc1cccc2c1-c1ccccc1/C2=N/NC(N)=S,3.98µM*,?,?,-24.1,5.01µM*,·
O=C1CS/C(=N/N=C/c2ccccc2OS(=O)(=O)c2ccccc2)N1,?,-1.4,-7.6%[11.5 µM],1.3,12.6µM*,-1.3%
O=C(O)c1ccc(NC(=O)c2cccc(S(=O)(=O)Nc3ccc(C(=O)O)cc3)c2)cc1,-7.7%,5.0,-16.9%,-1.5,-21.4%,·
CCNC(=S)NNC(=O)c1c(Cl)c(C)nn1C,6.31µM*,0.3,·,3.2,?,1.2%
O=C(CCN1CCN(Cc2ccccc2)CC1)Nc1cccc(Br)c1,-0.3%,-4.4,-9.5%,6.4,2.5%,·
Cc1cc(C)cc(NC(=S)Nc2cccc3cnccc23)c1,12.6µM*,5.6,12.2%,-0.8,?,-13.8%
CCNC(=O)NC(=O)COC(=O)CCCc1nc2ccccc2s1,-12.5%,0.9,-4.4%,-0.4,0.2%,-2.9%
Cn1nnnc1SC(C(=O)Nc1cccc(C(F)(F)F)c1)c1ccccc1 (centres undefined),-10.7%,6.3,·,9.8,-13.7%,?
CC(C)c1ccc2oc3nc(N)c(C(=O)O)cc3c(=O)c2c1,7.94µM*,·,0.6%,·,3.98µM*!,6.4%
O=C1/C(=C/c2cccs2)SC(=S)N1CCC(=O)N1CCCCC1CCO (centres undefined),?,-16.1,?,?,11.2µM*,·
NC(=S)NN=Cc1nccc2c(C(F)(F)F)cccc12,·,-74.8*,·,-71.8*,·,·
COc1cccc(OCc2cc(/C=N/Nc3ccc(C(=O)O)cc3)ccc2OC)c1,0.282µM*,-14.2,6.8%,-3.7,7.94µM*,2.1%
CNC1=C(Cl)C(=O)c2ccncc2C1=O,2.82µM*,·,·,·,5.62µM*,-14.6%
CCN(CC)S(=O)(=O)c1ccc(C(=O)NCc2ccc3[nH]c4c(c3c2)CCCC4)cc1,24.2%,3.8,-4.4%,-5.9,2.7%,-0.4%[2.36 µM]
SMILES,RORg inh,Six1-Eya2 inh,MBNL1-CUG inh,CtBP-E1A blk,Gal4-VP16 FLuc,CBFb-RUNX1 inh
CCc1nnc(NS(=O)(=O)c2ccc(NC(=O)c3cc(Cl)ccc3OC)cc2)s1,21.5%,-2.1,-6.5%,-2.6,-3.4%,·
Cc1cccc(C)c1OCC(=O)NNC(=O)CNC(=O)c1ccc(OC(F)F)cc1,·,5.8,·,-5.4,·,·
O=C(COC(=O)CCC(=O)c1ccc(F)cc1)Nc1ccc2[nH]c(=O)[nH]c2c1,·,-17.3,·,2.2,·,·
O=C(CCC1CCCN(C(=O)CC2=CCCCC2)C1)N1CCN(c2ccccn2)CC1 (centres undefined),8.5%,0.6,-7.5%,4.1,4.2%,0.4%
CC(C)(CNC(=O)c1ccc(-c2cccc(C(F)(F)F)c2)o1)N1CCOCC1,·,-9.9,·,3.2,·,·
Cc1cc(C)cc(C(=O)NCC(=O)OCC(=O)N2CCCC2)c1,·,3.9,·,1.6,·,·
CCOC(=O)N1CCN(S(=O)(=O)c2ccc(C(=O)NNc3nc4ccc(Cl)cc4s3)cc2)CC1,7.08µM*,4.0,3.4%,-3.5,?,-4.1%[2.36 µM]
Cc1cc(NC(=O)c2c(F)cccc2Cl)n(-c2nc3ccccc3[nH]2)n1,4.47µM*,-1.9,2.2%,-3.2,7.08µM*,-8.1%
CC1(C(=O)NCc2ccc(F)c(F)c2)Cc2c(-c3ccccc3)ccnc2O1 (centres undefined),·,2.3,·,-8.1,·,·
S=c1[nH]nc(-c2cccs2)n1Cc1ccccc1,2.82µM*,2.9,-1.6%,5.2,?,-3.8%
COc1ccccc1OCC(=O)N/N=C/c1cccc2cccnc12,17.8µM*,-74.4*,?,-86.1*,?,·
Cc1nnsc1C(=O)N/N=C/c1ccccc1,12.1%,7.5,-15.9%,-2.3,3.5%,9.8%
CCCCCn1nc(C(=O)OCc2nc(N)nc(Nc3ccccc3)n2)c2ccccc2c1=O,·,-1.3,·,-4.4,·,·
Cc1cccc(NC(=S)N(CCN2CCOCC2)Cc2ccccc2F)c1,12.6µM*,1.5,-5.5%,0.8,-69.1%,7.4%
Nc1nonc1-n1nnc(C(=O)N/N=C/c2ccco2)c1-c1ccccc1,?,11.9,?,-0.9,?,·
CCOC(=O)c1ccc2c(c1)nc(SC/C(O)=C(\C#N)c1nc3ccccc3[nH]1)n2CC,5.01µM*,-0.3,16.9%,4.1,-2.0%,-3.1%
CCCCNc1nc(=S)[nH]c2cc(OC)c(OC)cc12,7.94µM*,-90.9*,11.7%,-93.4*,7.94µM*,1.0%
O=C(NN=Cc1ccc2c(c1)OCO2)c1ccc([N+](=O)[O-])cc1,·,1.8,·,-19.5,·,·
CN(Cc1ccc(F)cc1)Cc1nc(CCc2ccccc2)no1,1.1%,6.4,-6.3%,6.5,-7.7%,2.2%
CN[C@@H](CO)C(=O)NC[C@H]1O[C@@H](n2cc(C)c(=O)[nH]c2=O)C[C@@H]1O,·,-0.4,·,0.0,·,·
O=C(NC1CC2CCCC(C1)N2S(=O)(=O)c1ccccc1)c1ccccc1 (centres undefined),?,-1.3,-10.1%,-0.1,12.6µM*,3.4%
